This is part of a sample that, as a whole, favours compounds with a hit. Of some 83,000 tested, about 20% had one in any assay.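 Single-concentration screen, 48 h exposure, 96-well plates. Endpoint: percent growth. Below 10 = active.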 Values without a mark were called inactive. Calls of active or inactive are those of the source.
Experiments:
Assay in all cases: NCI-60 one-dose screen, 48 h (100 = growth as untreated, 0 = no growth, -100 = all killed)
Conditions in all cases: 10 µM unless noted
T-47D breast = system: T-47D breast
BT-549 breast = system: BT-549 breast
MDA-MB-435 melanoma = system: MDA-MB-435 melanoma
SW-620 colon = system: SW-620 colon
MCF7 breast = system: MCF7 breast
HCT-116 colon = system: HCT-116 colon
HCC-2998 colon = system: HCC-2998 colon
KM12 colon = system: KM12 colon

| Structure (SMILES) | growth (T-47D breast) | growth (BT-549 breast) | growth (MDA-MB-435 melanoma) | growth (SW-620 colon) | growth (MCF7 breast) | growth (HCT-116 colon) | growth (HCC-2998 colon) | growth (KM12 colon) |
| --- | --- | --- | --- | --- | --- | --- | --- | --- |
| FC(F)(F)c1cn(CCN2CCOCC2)c2ncnc(Cl)c12 | 95.1% | 93.6% | 56.5% | 53.7% | 97.5% | 15.4% | 75.2% | 101% |
| O=C(Nc1ccc(-n2cc(-c3ccncc3)c(-c3ccc(O)c(Cl)c3)n2)cc1)c1ccc(Cl)c(Cl)c1 | 36.5% | 29.3% | 27.1% | 37.3% | 28.5% | 12.3% | 33.2% | 24.6% |
| Cc1ccc(/C=C2/C(=O)Nc3cc(Cl)c(-c4csc(N)n4)cc32)cc1 | 34.9% | 53.4% | -9.13% (active) | 58.6% | 35.8% | 66% | 91.4% | 44.5% |
| N#Cc1c2c(c(N)[nH]c1=O)C(=O)NC2(O)c1ccccc1 (stereo unspecified) | 103% | 105% | 109% | 111% | 99.6% | 104% | 101% | 102% |
| COc1ccccc1N1CCN(CCCOc2ccc(OCCCN3CCN(c4ccccc4OC)CC3)c(C(=O)c3cc(OC)c(OC)c(OC)c3)c2)CC1 | 104% | 96.3% | 122% | 102% | 95.1% | 111% | 107% | 113% |
| c1ccc(CNCCN(CCNCc2ccccn2)Cc2ccc3ccccc3c2)nc1 | -4.67% (active) | 30.3% | 11.4% | 13% | 3.36% (active) | -9.29% (active) | -18.3% (active) | 12.5% |
| FC(F)(F)c1cccc([Si](F)(c2cccc(C(F)(F)F)c2)c2cccc(C(F)(F)F)c2)c1 | 40.4% | 64.5% | 95% | 82% | 67.1% | 15.6% | 99% | 74.8% |
| COc1cc(C(=O)C[n+]2ccccc2)ccc1OC(C)=O | 103% | 94.5% | 99.8% | 96.9% | 95.6% | 87.6% | 105% | 102% |
| CN(C)CC/C=C1\c2ccccc2Sc2ccc(Cl)cc21 | 70.7% | 86.5% | 36.2% | 81.5% | 62.3% | 36.5% | 27.4% | 69.3% |
| CN(C)c1ncc(C#Cc2c(F)cccc2F)c2ccccc12 | 36% | 95.7% | 105% | 97.7% | 28.5% | 80.1% | 97.6% | 98% |
| CCCN1C(=O)CSC1=Nc1ccc2cc3ccc(N=C4SCC(=O)N4CCC)cc3nc2c1 | 12.1% | 41.7% | 40.5% | 70.3% | 16.8% | 37% | 64.2% | 36.7% |
| O=C(Nc1ccc(F)cc1)Nc1ccc(Br)c(C(F)(F)F)c1 | -4.72% (active) | 15.5% | 6.46% (active) | 19.8% | 1.94% (active) | 4.58% (active) | 11.8% | 13.8% |
| COc1cccc(-c2nc3sccn3c2-c2ccnc(NCCNC(=O)Nc3cccc(C(F)(F)F)c3)n2)c1 | 42.9% | 71.9% | 21.5% | 88.9% | 54.8% | 44.6% | 40.8% | 33.5% |
| CC(C)(C)C(=O)/C=c1/[nH]c(=O)/c(=C/c2ccccc2O)s1 | 41.3% | 71.8% | -25.9% (active) | 34% | 28.1% | 21.2% | 77.6% | 29.9% |
| COc1ccc(C(=O)NC(=O)Nc2ccc3c(c2)NC(=O)/C3=C\c2[nH]c(C)c(C(=O)O)c2C)c(F)c1 | 58.5% | 21.7% | 66.4% | 55% | 74.8% | 59.6% | 46.6% | 26.3% |
| Cc1nc(-c2ccc(Cl)cc2)ccc1NC(=O)Nc1cccc(C(F)(F)F)c1 | 87.5% | 98.6% | 103% | 89.6% | 81% | 74.5% | 107% | 101% |

| Structure (SMILES) | growth (T-47D breast) | growth (BT-549 breast) | growth (MDA-MB-435 melanoma) | growth (SW-620 colon) | growth (MCF7 breast) | growth (HCT-116 colon) | growth (HCC-2998 colon) | growth (KM12 colon) |
| --- | --- | --- | --- | --- | --- | --- | --- | --- |
| CC(C)CNCC(=O)Nc1ccc(Cc2ccc(NC(=O)CNCC(C)C)cc2)cc1 | 68% | 51.7% | 88.5% | 77.5% | 43.8% | 36.4% | 36.6% | 67.7% |
| O=C(c1cc(-c2ccc(Cl)cc2)nc2ccccc12)N1N=C(c2ccccc2)CC1c1cc(-c2ccccc2)nn1-c1ccccc1 (stereo unspecified) | 75.5% | 84.9% | 83.4% | 80.6% | 76.3% | 68.1% | 89.5% | 68.6% |
| O=C(Nc1ccc(-n2ccc3c(NC(=O)c4ccccc4)nccc32)cc1)c1ccc(Cl)c(C(F)(F)F)c1 | 62.3% | 37.6% | 11.6% | -45.8% (active) | -62.6% (active) | -92.4% (active) | 19.7% | -3.15% (active) |
| CN1CCN(C(=O)/C=C/c2ccc([N+](=O)[O-])o2)CC1 | 110% | 105% | 72.7% | 82% | 68.7% | 81.6% | 103% | 83.9% |
| Nc1ccc(S(=O)(=O)Nc2cc(I)cc(I)c2)cc1 | 105% | 118% | 106% | 119% | 120% | 99.5% | 105% | 111% |
| Nc1ncnc2c1c(-c1ccc(Oc3ccccc3)cc1)nn2C[C@H]1SSC[C@@H]1O | -20.3% (active) | 78.1% | -92.9% (active) | 51.1% | 14.5% | 13% | 72.1% | 32.6% |
| O=C(/C=C/c1ccccc1)Oc1ccc(/C=C/c2cc(OC(=O)/C=C/c3ccccc3)cc(OC(=O)/C=C/c3ccccc3)c2)cc1 | 81.9% | 102% | 101% | 99.6% | 103% | 96.3% | 104% | 103% |
| CC(C)Cn1cnc2c3ccccc3nc(NCn3nc(-c4cc(Cl)cc(Cl)c4Cl)oc3=S)c21 | 94.4% | 97.5% | 91.4% | 117% | 96.2% | 79.3% | 97.4% | 99.7% |
| CCn1c(C)nc([N+](=O)[O-])c1Sc1nc(N)nc2nc[nH]c12 | 44.8% | 47.9% | 25.3% | 39.4% | 14.5% | 16% | 30.6% | 21.2% |
| Cc1ccn2cc(Cc3cc(=O)oc4c3ccc3ccccc34)c(=O)nc2c1 | 85.8% | 99.5% | 104% | 103% | 93.8% | 101% | 100% | 101% |
| CN1C(=O)C2(NN=C(c3cccc4ccccc34)S2)c2ccccc21 (stereo unspecified) | 5.27% (active) | 30.1% | 57.8% | 35.5% | 24% | 14.8% | 51.7% | 30.8% |
| C=C1C(=O)O[C@H]2[C@H]1CC/C(C(=O)NCCOCCOCC(=O)Nc1ccc(OC)c(C(N)=O)c1O)=C\CC[C@@]1(C)O[C@@H]21 | 70.6% | 86.2% | 104% | 80.1% | 83.6% | 81.2% | 104% | 101% |
| C#CCn1c(-c2cc(OC)c(OC)cc2Br)nc(-c2ccccc2)c1-c1ccccc1 | 39.3% | 60.7% | 6.82% (active) | 23.9% | 19.4% | 19.9% | 66.8% | 20% |
| COc1ccc(-c2nnc(SCC(=O)N3CCN(c4cc5c(cc4F)c(=O)c(C(=O)O)cn5C4CC4)CC3)o2)cc1OC | 70.7% | 69.1% | 100% | 96.2% | 83.6% | 55.3% | 108% | 99.4% |
| COc1ccc(Cl)cc1NC(=O)c1cc2c([nH]1)-c1nc(NC(=O)C(C)C)sc1CC2 | 82.7% | 105% | 114% | 101% | 82.6% | 80% | 101% | 94.6% |
| COc1ccc2c(c1)C(=O)/C(=C/c1cccc(OCC(=O)c3ccccc3)c1)O2 | -31.7% (active) | -15.9% (active) | 38% | -82.7% (active) | 32% | 0.433% (active) | -71.2% (active) | 71.7% |

— PubChem BioAssay (NCI)
